# The list is not random: actives were taken first. Their share in the collection is about 12%.
# BAZ2B inh: qHTS Assay for Inhibitors of BAZ2B; Potency, µM (titrated, usually from 114 µM), without a hit: at the highest dose activity change, negative = inhibition, most hits filed as inhibitors; actives 4.4% (n = 360,000); Bromodomain adjacent to zinc finger domain protein 2B (Homo sapiens), Q9UIF8; AlphaScreen BAZ2B-H3K14Ac peptide displacement; AID 504333, 2011; further: on the % scale 0 is the no-effect control and ±100 the full control effect; nearly all actives have a fitted effect of over 60% in size
#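 AlphaScreen displacement of biotin-H3(5-23)K14Ac peptide (50 nM final) from BAZ2B (50 nM final) in PBS pH 7.4, 0.01% Tween-20; complex preformed 30 min RT, then compounds (top 110 uM) 30 min RT, beads 20 min dark.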
# JMJD2A Tudor inh: qHTS Assay for Inhibitors of JMJD2A-Tudor Domain; Lysine-specific demethylase 4A (Homo sapiens), O75164; AlphaScreen JMJD2A-Tudor / H3K4me3 peptide binding; Potency, µM (titrated, usually from 114 µM), without a hit: at the top dose activity change, negative = inhibition, actives largely listed as inhibitors; actives 4.4% (n = 390,000); AID 504339, 2011; further: on the % scale 0 is the no-effect control and ±100 the full control effect; nearly all actives have a fitted effect of over 50% in size
# G9a inh: qHTS Assay for Inhibitors of Histone Lysine Methyltransferase G9a; Histone-lysine N-methyltransferase EHMT2 (Homo sapiens), Q96KQ7; G9a H3K9 monomethylation, AlphaScreen, 2 h; Potency, µM (doses to about 102 µM), for the others: top-dose activity, negative = inhibition, actives largely listed as inhibitors; actives 8.8% (n = 350,000); AID 504332, 2011; further: on the % scale 0 is the no-effect control and ±100 the full control effect; nearly all actives have a fitted effect of over 75% in size
#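 Quantitative HTS format: methyltransferase activity on a biotin-tagged H3K9 peptide is measured by AlphaScreen, using a rabbit anti-monomethyl-H3K9 antibody with streptavidin donor and anti-IgG acceptor beads. Final levels are 20 nM enzyme, 500 nM peptide, 20 uM SAM; 2 h RT.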
# TDP1 block: qHTS Assay for Inhibitors of Tyrosyl-DNA Phosphodiesterase (TDP1); Potency, µM (doses to about 130 µM), without a hit: at the highest dose activity change, negative = inhibition, hits mostly inhibitors; actives 0.28% (n = 350,000); recombinant TDP1, AlphaScreen DNA substrate cleavage; AID 485290, 2010; further: on the % scale 0 is the no-effect control and ±100 the full control effect; nearly all actives have a fitted effect of over 40% in size
#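 Steps: enzyme plus compound, 15 min RT; add biotin/phosphotyrosine-FITC oligonucleotide (15 nM final), react 5 min; add donor/acceptor beads (10 ug/ml final), 10 min; read AlphaScreen. Tdp1 at 1 nM final.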
# Sfp inh: qHTS Assay for Inhibitors of Bacillus subtilis Sfp phosphopantetheinyl transferase (PPTase) | 4'-phosphopantetheinyl transferase ffp (Bacillus subtilis), Q9F4F7 | Biochemical Sfp PPTase activity, qHTS | Potency, µM, inactives show largest response in the series, negative = inhibition, most hits filed as inhibitors | actives 3.5% (n = 310,000) | AID 1490, 2009;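 further: the enzyme is Sfp with the accession as filed and its product quenches rhodamine fluorescence; 0% = enzyme reaction without inhibitor and -100% = no enzyme wells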
#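 Sfp 15 nM + cpd, 15 min RT; start w/ rhodamine-CoA 5 uM, BHQ-2-YbbR 12.5 uM (final); 50 mM Hepes pH 7.6, 10 mM MgCl2, 0.01% NP-40, 0.01% BSA; read 525/598 nm at 0 and 30 min.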
# HP1b binding inh: HTS for Inhibitors of HP1-beta Chromodomain Interactions with Methylated Histone Tails. Potency, µM (series often up to 114 µM), for the others: top-dose activity change, negative = inhibition, most hits filed as inhibitors. AlphaScreen HP1-beta / biotin-H3K9me3 peptide binding. actives 0.56% (n = 390,000); further: nearly all actives have a fitted effect of over 70% in size
#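 HP1-beta protein (50 nM final) preincubated 30 min at room temperature with biotinylated H3(1-18)K9me3 peptide (50 nM) in PBS pH 7.4, 0.01% Tween-20, then compound added for 30 min. AlphaScreen streptavidin donor/nickel chelate acceptor beads (10 ug/mL final), 30 min dark, luminescence read.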
# * marks the source's active call; other numbers are inactive results; u = inconclusive; x = not tested or not shown; ! = a repeat was not active; [ ] = dose if it differs, or a comment. The call rests on the fitted dose curve; in most records, active means well fitted curve in the direction sought with a large enough effect; inconclusive means small, poorly fitted or top-dose-only effect, or another doubt; inactive means no such curve, though single readings can be large; an effect the other way counts as inactive or inconclusive. Potency means the concentration at half of the fitted maximal effect.
SMILES,BAZ2B inh,JMJD2A Tudor inh,G9a inh,TDP1 block,Sfp inh,HP1b binding inh
CCN(CC)S(=O)(=O)c1ccc(C(=O)NC2=C(C(=O)OC)SCC2)cc1,u,40µM*,22%[12.7 µM],8%,-3%,-15%
CCN(CC)c1ccc(NC(=O)CCNC(=O)c2ccco2)cc1,u,u,7.9µM*,-1%,3%,-39%
Cc1scc2c1N(C(=O)CN1CCN(C)CC1)c1ccccc1NC2=O,u,-12%,35µM*!,8%,16%,12%
Cc1cc(/C=C(\C#N)C(N)=O)c(C)n1-c1ccc(N2CCOCC2)c([N+](=O)[O-])c1,u,u,u,7%,-17%,u
COc1[nH]c(/N=C/c2ccccc2)c(C#N)c1C#N,u,45µM*!,3.2µM*,1%,-9%,-32%
CC(C)CSc1nc2c(c(=O)[nH]c(=O)n2C)n1CC(O)COc1cccc2ccccc12 (stereo not drawn),-9%,u,4µM*,4%,28µM*,u
CCOC(=O)c1cccc(NC(=O)CCS(=O)(=O)c2ccc3c(c2)CCN3C(=O)CC)c1,x,25µM*,11µM*,7%,x,36%
C=CCn1c(=S)[nH]c2sc3c(c2c1=O)CCCC3,0%,-22%,20%[0.501 µM],x,12%,27%
COc1ccccc1C(CNC(=O)c1ccc(NS(=O)(=O)c2ccc3c(c2)OCCO3)cc1)N(C)C (stereo not drawn),-12%,-17%,-45%,x,x,12%
N#CCc1ccc(NC(=O)c2ccc(S(=O)(=O)N3CCOCC3)cc2)cc1,0%,-12%,9%,3%,26%,43%
Cc1ccc(CNC(=O)Cn2nc(N3CCN(c4ccccc4)CC3)ccc2=O)cc1,u,-31%,-5%[59 µM],5%,x,-5%
CC(=O)Nc1cc(NC(C)=O)cc(-c2nc3ccccc3[nH]2)c1,50µM*,-10%,-2%,6%,12%,u
CCN(CC)CCCn1c2c(c(SCC(=O)Nc3cccc4ccccc34)nc1=O)CCC2,12%,-17%,40µM*,0%,x,13%
COc1ccc2[nH]c(C)c(CCNC(=S)Nc3ccc(F)cc3)c2c1,x,u,56µM*,8%,14%,-8%
O=C(Nc1cc(Cl)ccc1F)c1ccc(-n2cncn2)c([N+](=O)[O-])c1,-6%,-27%,56µM*,x,x,8%
CCN1CCCC1CNC(=O)C(=O)Nc1ccccc1 (stereo not drawn),-21%,-17%,23%[59 µM],3%,23%,32%
CCOc1ccc(NC(=O)c2c(NCc3cccs3)sc3c2CCC(C)C3)cc1 (stereo not drawn),-38%,u,u,6%,x,26%
C#CCOCCOCCOCCNc1nc(N2CCN(C(=O)[C@H](CCCCN)n3cc(C(N)COC(=O)C(F)(F)F)nn3)CC2)nc(N2CCN(C(=O)[C@H](CCCCN)n3cc(C(N)CC(C)C)nn3)CC2)n1 (stereo partly drawn),79µM*,x,u,5%,11%,x
CCn1c(N2CCN(S(=O)(=O)c3ccccc3C(F)(F)F)CC2)nc2ccccc21,u,-14%[57.1 µM],50µM*,3%,-5%,9%
Cc1c(Cc2ccccc2)c(=O)oc2c(O)c(O)ccc12,40µM*,45µM*,4µM*,10%,-22%,u
Brc1ccc(OCc2ccccc2)c(CNCc2ccncc2)c1,79µM*,u,-37%[0.0925 µM],7%,79µM*,14%
CCN(c1ccccc1)S(=O)(=O)c1ccc(C(=O)N2CC(C)CC(C)C2)cc1 (stereo not drawn),u,1%,-2%,-10%[0.505 µM],x,30%
COc1ccc2c(c1OC)C(=O)OC2Nc1nc(-c2cc3ccccc3oc2=O)cs1 (stereo not drawn),17%,5%,u,0%,-21%,37%
Cc1cc2c(NC(=O)Nc3ccc(C(C)(C)C)cc3)cccc2nn1,u,u,x,4%,u,-17%
N#Cc1ccccc1OC1=NS(=O)(=O)c2ccccc21,x,-18%,x,2%,x,x
SMILES,BAZ2B inh,JMJD2A Tudor inh,G9a inh,TDP1 block,Sfp inh,HP1b binding inh
Cc1oc(-c2ccccc2)cc1C(N)=O,u,-17%,0%[59 µM],5%,-4%,1%
CCC(CC)C(=O)N1CCc2cc(OC)c(OC)cc2C1COc1ccccc1OC (stereo not drawn),-10%,-21%,-2%[59 µM],-3%,x,11%
COc1cc2c(cc1/C=C1/NC(=O)N(CC(=O)Nc3ccccc3)C1=O)OCO2,-18%,-8%,-35%,2%,-5%,4%
Cc1ccc(CN(CCO)CCO)cc1,4%,-9%,-2%[59 µM],0%,11%,38%
O=C(N/N=C\c1ccccn1)c1cccc(C(=O)N/N=C\c2ccccn2)n1,x,-17%,x,x,x,22%
NC(CS)C(=O)O (stereo not drawn),x,x,16µM*,u,18µM*,x
CN(C)c1ccc(C(CNS(=O)(=O)c2ccc(Cl)cc2)N2CCOCC2)cc1 (stereo not drawn),40µM*,u,u,4%,x,-18%
O=c1c([N+](=O)[O-])c(O)c2ccccc2n1Cc1ccccc1,-17%,-28%,28µM*,x,u,18%
Cc1csc(CN(C)C(=O)c2cn(Cc3cccc4ccccc34)nn2)n1,-11%,-16%,u,2%,2%,22%
COc1ccccc1-c1cn[nH]c1-c1ccc(OCc2ccccc2)cc1O,-16%,u,21%[59 µM],x,15%,24%
CNc1cc2c(cc1S(=O)(=O)Nc1ccc(C)c(C)c1)CCC(=O)N2,x,-17%,x,2%,x,x
Cc1ccc(-c2c[n+](Cc3ccc(Cl)cc3)c3n2CCC3)cc1,-26%,-10%,-23%,1%,19%,-3%
COc1ccc(-c2sc(Nc3ccccc3)n[n+]2-c2ccccc2)cc1Br,50µM*,79µM*,-48%[12.7 µM],x,x,2%
Cc1cc(C)n(CCCNCC(O)c2ccccc2)n1 (stereo not drawn),u,79µM*,22µM*,0%,-18%,u
CCN1CCN(C(=S)c2ccc(Cl)c(Cl)c2)CC1,-34%,-32%,2.5µM*,6%,16µM*,-30%

# Bioassay records deposited in PubChem by National Center for Advancing Translational Sciences (NCATS).
